Measured values from PubChem BioAssay AID434970 (Sanford-Burnham Center for Chemical Genomics, 2010).
Hit rate of the full screen: of about 11,000 compounds, about 310 (2.8%) were called active. Cut-off read from the data, not from the text of the source: active = activity change below about -85%; inactive = the rest. What follows is part of a selection rich in actives, with near analogues and random picks from the rest.

The molecules below were run on intestinal alkaline phosphatase [Mus musculus] (assay: activators of mouse IAP, confirmation, biochemical, luminescence, single concentration (AID 434970)). Conditions: purified mouse IAP, CDP-Star luminescence, 30 min, at 10 µM; activation factor: measured here: IAP activation factor, stronger effect = higher value; activity change, negative = activation: stronger effect = lower value.

Row | SMILES | activation factor | activity change, negative = activation
1 | COc1cc2c3c(c1)C1(C(=O)N3C(C)(C)C=C2C)C(C#N)=C(N)Oc2cc(O)ccc21 (centres undefined) | 1 | -0.3% (inactive)
2 | C#CCOCCOCCOCCNc1nc(N2CCN(C(=O)CCCCCCCCCCNC(=O)[C@H]([C@@H](C)CC)n3cc(CCCCN=C(N)N)nn3)CC2)nc(N2CCN(C(=O)CCCCCCCCCCNC(=O)[C@H](CCCCN)n3cc(C)nn3)CC2)n1 | 8.54 | -754% (active)
3 | Cc1cc(NC(=O)Nc2cc(C)nn2-c2ccccc2)n(-c2ccccc2)n1 | 0.992 | 0.75% (inactive)
4 | C#CCOCCOCCOCCNc1nc(N2CCN(C(=O)CCCCCCCCCCNC(=O)[C@H](CO)n3cc(CCCSC)nn3)CC2)nc(N2CCN(C(=O)CCCCCCCCCCNC(=O)[C@H](CCCN=C(N)N)n3cc(C[C@@H](C)CC)nn3)CC2)n1 | 5.98 | -498% (active)
5 | CC(=O)NC1CC2CCCC(C1)N2C(=O)Nc1ccc(Cl)c(C(F)(F)F)c1 (centres undefined) | 1.13 | -13% (inactive)
6 | OC[C@@H]1[C@@H](c2ccccc2)C(c2ccc(F)cc2)=NN1c1ccccc1 | 1.65 | -64.5% (inactive)
7 | CCOc1ccc(NC(=O)Nc2cc(OCC(F)(F)F)cc(OCC(F)(F)F)c2)cc1 | 2.08 | -108% (active)
8 | CC(C)N(C(=O)[C@H]1C[C@H](CC(=O)NCCCn2ccnc2)C(=O)N2CCc3c([nH]c4cc(CCC(=O)N(C)C)ccc34)[C@]12C)C(C)C | 0.995 | 0.5% (inactive)
9 | CCOc1ccc(N2CC(C(=O)NCCCN3CCOCC3)CC2=O)cc1 (centres undefined) | 0.917 | 8.3% (inactive)
10 | Cc1onc(-c2ccccc2)c1C(=O)Nc1nc2c(s1)C(=O)CC(C)(C)C2 | 0.877 | 12.2% (inactive)
11 | O=C(Nc1ccc(Cl)c(Cl)c1)N1CCSCC1 | 1.13 | -13.4% (inactive)
12 | CC(CNC(=S)Nc1cc(F)cc(F)c1)CSc1ccc(Cl)cc1 (centres undefined) | 1.3 | -29.9% (inactive)
13 | Cc1cccc(NC(=O)NCCc2c[nH]c3ccccc23)c1 | 1.72 | -71.8% (inactive)
14 | Nc1ccccc1NC(=O)c1ccccc1 | 1.09 | -8.9% (inactive)
15 | COc1ccc(C2(CNC(=O)Cc3ccc(OC)c(OC)c3)CCOCC2)cc1 | 0.999 | 0.05% (inactive)
16 | Cc1ccc(SCCCn2cnc3ccccc3c2=O)cc1 | 0.958 | 4.25% (inactive)
17 | CC(C)=CCC/C(C)=C/CNC(=O)C[C@H]1C[C@H](C(=O)N(C(C)C)C(C)C)[C@@]2(C)c3[nH]c4cc(-c5ccco5)ccc4c3CCN2C1=O | 1.39 | -39.4% (inactive)
18 | C=CCN(C(=O)CNC(=O)c1ccco1)C(C(=O)NC1CCCCC1)c1ccc(F)cc1 (centres undefined) | 1.05 | -5.3% (inactive)
19 | O=C(Nc1cccc(Cl)c1)Nc1cc(S(=O)(=O)N2CCCCC2)ccc1Cl | 2.08 | -108% (active)
20 | COc1ccc(NC(=O)N(C)C[C@H]2Oc3ccc(NC(=O)Nc4ccc(C(F)(F)F)cc4)cc3C(=O)N([C@H](C)CO)C[C@@H]2C)cc1 | 1.75 | -75.5% (inactive)
21 | O=C(Nc1ccc(Br)cc1)NC1CCCCCCC1 | 2.74 | -174% (active)

Row | SMILES | activation factor | activity change, negative = activation
22 | CCCN1C2CCCC1CC(NC(=O)Nc1cccc(C(C)=O)c1)C2 (centres undefined) | 1.05 | -5.35% (inactive)
23 | N#Cc1c2c(c(NCCCN3CCOCC3)n3c1nc1ccccc13)CCC2 | 0.904 | 9.6% (inactive)
24 | COc1ccc(C2=NOC(Cn3nc(-c4ccccc4)cc3C(=O)NCc3cccc(Br)c3)C2)cc1 (centres undefined) | 2.12 | -112% (active)
25 | C=CCn1cc(CN2CCC(C(=O)Nc3cccc(-c4cccc(F)c4)c3)CC2)c(C)n1 | 2.94 | -194% (active)
26 | CCOC(=O)c1c(C)[nH]c(C(=O)CSc2nnc(CC(C)c3ccccc3)o2)c1C (centres undefined) | 0.943 | 5.7% (inactive)
27 | Cc1ccc(NC(=S)NC2CCCCC2)cc1S(=O)(=O)N(C)C | 1.3 | -29.9% (inactive)
28 | CCC(=O)N1c2ccccc2NC2=C(C(=O)CCC2)C1c1ccc(N(C)C)cc1 (centres undefined) | 1.18 | -18.3% (inactive)
29 | Cc1ccc(CN2CCC(C(=O)Nc3cccc(-c4cccc(F)c4)c3)CC2)o1 | 1.48 | -48.2% (inactive)
30 | O=C(Cc1ccccc1Cl)Nc1cccc(S(=O)(=O)N2CCCCCC2)c1 | 1.61 | -60.6% (inactive)
31 | Cc1ccc2[nH]c3c(NCc4ccccc4)ncnc3c2c1 | 2.49 | -149% (active)
32 | CCS(=O)(=O)n1nc(-c2ccccc2)nc1N | 0.926 | 7.4% (inactive)
33 | COc1ccc(CN(C(=O)c2ccco2)C2CC(C)N(C)CC2C)cc1 (centres undefined) | 0.982 | 1.75% (inactive)
34 | CCN(CC)CCNC(=O)Cn1nc(-c2ccccc2)c2ccccc2c1=O | 0.954 | 4.6% (inactive)
35 | COc1ccc(NC(=O)NC23CC4(C)CC(C)(CC(C)(C4)C2)C3)cc1OC | 1.65 | -64.8% (inactive)
36 | O=C(CSc1nnc(-c2ccncc2)n1CC1CCCO1)Nc1nccs1 (centres undefined) | 1.03 | -2.65% (inactive)
37 | CC(C)CC(c1nnnn1Cc1cccs1)N1CCN(c2nc3ccccc3s2)CC1 (centres undefined) | 0.985 | 1.5% (inactive)
38 | O=C(N1CCOCC1)C1(c2ccccc2)CCCCC1 | 0.901 | 9.95% (inactive)
39 | CCNC(=O)C1CCN(S(=O)(=O)c2ccc(F)cc2)CC1 | 0.998 | 0.15% (inactive)
40 | Cc1ccc(CNC(N)=S)cc1 | 1.06 | -6.15% (inactive)
41 | Cc1ccc(NC(=S)NC2CCSc3ccccc32)cc1 (centres undefined) | 1.37 | -36.6% (inactive)
42 | COc1ccc(-c2noc(CCC(=O)N3CCN(c4ccc(F)cc4)CC3)n2)cc1 | 1.1 | -10.3% (inactive)

Row | SMILES | activation factor | activity change, negative = activation
43 | CCn1cc(CN2CCC(C(=O)Nc3cccc(-c4cccc(F)c4)c3)CC2)cn1 | 2.66 | -166% (active)
44 | O=C(CN(Cc1ccccc1F)C(=O)Cn1nnc(-c2cccs2)n1)NC1CCCCC1 | 1.22 | -22.1% (inactive)
45 | COc1cccc(NS(=O)(=O)Cc2ccccc2)c1 | 0.904 | 9.6% (inactive)
46 | OC[C@@H]1[C@@H](c2ccc(F)cc2)C(c2cccc(Cl)c2)=NN1c1ccccc1 | 1.96 | -96.2% (inactive)
47 | COc1ccc2[nH]c3c(c2c1)CCN1C(=O)C(CC(=O)NC/C=C(\C)CCC=C(C)C)C[C@H](C(=O)N(C(C)C)C(C)C)[C@@]31C (some centres undefined) | 2 | -100% (active)
48 | O=C1CC(c2ccco2)Sc2nc3ccccc3n21 (centres undefined) | 0.801 | 19.9% (inactive)
49 | Cc1cc(C)cc(NC(=O)NCc2c(-c3ccccc3)noc2C)c1 | 2.73 | -173% (active)
50 | CC(C)(C)c1ccc(OCc2nc(-c3ccccn3)no2)c(Br)c1 | 0.924 | 7.55% (inactive)
51 | CCCCOC(=O)C1=C(C)NC2=C(C(=O)CCC2)C1c1cc(OC)ccc1OC (centres undefined) | 1.09 | -9.15% (inactive)
52 | Cc1ccc(C)c(CN2CCC(CNC(=O)Nc3ccc(C)c(C)c3)CC2)c1 | 2.21 | -121% (active)
53 | O=C(CC(Nc1ccc(F)cc1)C(=O)O)c1ccccc1 (centres undefined) | 0.959 | 4.1% (inactive)
54 | CCCCNc1nc2c(c(=O)n(C)c(=O)n2C)n1Cc1cccc(OC)c1 | 1.04 | -4.2% (inactive)
55 | O=C1Nc2ccccc2C(O)(C(=O)NC2CC2)N1c1ccc(Cl)c(Cl)c1 (centres undefined) | 0.911 | 8.85% (inactive)
56 | COc1ccc(OC)c(S(=O)(=O)n2nc(C)cc2C)c1 | 1.08 | -7.9% (inactive)
57 | CNC(=O)Nc1ccc(Cl)cc1 | 1.26 | -26.3% (inactive)
58 | Cc1ccc(N/C(N)=N/c2nc(C)cc(N3CCCCC3)n2)c(C)c1 | 4.22 | -322% (active)
59 | Cc1ccc(C)c(CN2CCC(CNC(=O)Nc3ccc(Br)cc3F)CC2)c1 | 1.55 | -54.9% (inactive)
60 | CCCCCCNC(=O)N[C@@H](C(=O)NCCC[C@H]1CN2C(=NC[C@@H]2Cc2ccccc2)N1CCc1cccc(OC)c1)C(C)C | 3.11 | -211% (active)
61 | CCOC(=O)C1=CN(Cc2cccc(-c3ccc4c(c3)OCO4)c2)S(=O)(=O)N(C)C1C (centres undefined) | 1 | -0.3% (inactive)
62 | C=CCn1c(Br)nc2c1c(=O)[nH]c(=O)n2C | 0.97 | 2.95% (inactive)
